Measured values published in PubChem BioAssay (NCATS).
Inconclusive results are not listed. Unmarked numbers belong to inactive results. Activity calls are given as the source filed them. Calls follow the shape of the dose curve; as a rule, active = well fitted inhibition curve with a large enough effect; inconclusive = small, poorly fitted or top-dose-only effect; inactive = no such curve, though single readings can be large or run the other way.

Experiment: BET inhibitor-based combinations targeting novel dependencies in MECOM-rearranged (r) AML: SET-2 cell line (AID 2202231); also: nearly all actives have a fitted effect of over 35% in size
Details: SET-2 AML cells viability, CellTiter-Glo luminescence, 48 h; viability: stronger effect = lower value, series mostly up to about 46 µM
Source text: Ecotropic viral insertion site 1 (EVI1) is located on chromosome 3q26.2 as part of the MECOM (MDS and EVI1 complex) locus. Under normal hematopoiesis, EVI1 is a regulator of hematopoietic stem cell maintenance and self-renewal and EVI1 levels decrease as the cells differentiate. In approximately 5-10% of de novo acute myeloid leukemia (AML) EVI1 is aberrantly expressed, including Chromosomal inv(3)(q21;q26.2) or t(3;3)(q21;q26.2) alterations (MECOM-r) that account for about 50% of AML with EVI1 overexpression 31. AMLs with high levels of EVI1 have a poor prognosis and an overall survival time averaging between 10-14 months. EVI1 overexpression confers resistance in leukemia cells, highlighting the need to develop new targeted therapies for EVI1 overexpressing AMLs.
Here, we performed an unbiased chemical drug screening by evaluating the single agent activity of a collection of 2,480 oncology-focused, approved and investigational drugs (NCATS Mechanism Interrogation Plates, MIPE v5.0) against a panel of seven AML cell lines. These included four MECOM-r cell-lines (AML-191, AML-194, UCSD-AML1 and HNT-34) and three non-MECOM-r AMLs (MV4-11, OCI-AML3 and SET-2). Exploiting the mechanistic redundancy built in the library, we identified target-level sensitivities in MECOM-r AML cells and relative activity as compared to other AML subtypes.
A collection of 2480 mechanistically annotated dugs (MIPE v5.0) was used to screen four 3q26.2 rearranged AML cell lines and three non-3q26.2 rearranged AML cell lines. This library purposely exploits redundancy by including multiple inhibitors of key onco-targets, while simultaneously encompassing mechanistic diversity, targeting more than 800 distinct mechanisms of action. Briefly, cells were seeded in 5 uL of growth media using a Multidrop Combi dispenser into 1536 well white polystyrene tissue culture treated plates (Corning) at a density of 500cells/well. For each cell-line, for each of the 2480 drugs in MIPE v5.0 library, an 11-point dose curve was generated via a 1536 pin-tool. Plates were incubated for 48 hr at standard incubator conditions, covered by a stainless steel gasketed lid to prevent evaporation. Cell viability was determined by luminescence based, Cell Titer Glo assay (Promega). In detail, 3 uL of Cell Titer Glo were added to each well and plates were incubated at room temperature for 15 min with a stainless-steel lid in place. Luminescence readings were taken using a Viewlux (PerkinElmer) with a 2 s exposure time per plate. Compound dose-response curves were normalized to DMSO and empty well controls on each plate. Quantitative drug activity data from dose-response curves was determined utilizing area Under the Curve (AUC) and Z-transformed AUC (Z-AUC, a mean-centering transformation applied to each individual cell-line screened).
Potency is read from the fitted curve at half-maximal effect.

SMILES	Potency	viability
COC(=O)Nc1nc2ccc(C(=O)c3cccs3)cc2[nH]1	0.209 µM (active)	
COc1ccc(C=Cc2cc(OC)c(OC)c(OC)c2)cc1NC(=O)[C@H](N)CO	0.263 µM (active)	
Nc1ccccc1NC(=O)c1ccc(CNc2nccc(-c3cccnc3)n2)cc1	1.66 µM (active)	
C#CC[C@H](c1nc2cc(Cl)ccc2c(=O)n1Nc1ccccc1)N(CCCN)C(=O)c1cccc(Cl)c1F	10.5 µM (active)	
NNCCc1ccccc1		108%
O=C(O)c1cccc(-c2noc(-c3ccccc3F)n2)c1	20.9 µM (active)	
NC(=O)Nc1cc(-c2ccc(CN3CCOCC3)cc2)sc1C(N)=O	10.5 µM (active)	
CCN(c1cc(-c2ccc(CN3CCOCC3)cc2)cc(C(=O)NCc2c(C)cc(C)[nH]c2=O)c1C)C1CCOCC1		94.8%
c1ccc(-c2oc3ncnc(NC[C@@H]4CCCO4)c3c2-c2ccccc2)cc1		86.5%
O=C(Nc1ccc2[nH]nc(-c3ccncc3)c2c1)[C@@H]1CCN(CC(=O)N2CCN(c3ccc(-c4ncccn4)cc3)CC2)C1	23.5 µM (active)	
C[C@@H]1C[C@H]2[C@@H]3CCC4=CC(=O)C=C[C@]4(C)[C@@]3(F)[C@@H](O)C[C@]2(C)[C@@]1(O)C(=O)CO		112%
Cc1cc(OCCCS(C)(=O)=O)cc(C)c1-c1cccc(COc2ccc3c(c2)OC[C@H]3CC(=O)O)c1		98.7%
CC1=C(CC(=O)O)c2cc(F)ccc2C1=Cc1ccc(S(C)=O)cc1 (stereo not given)		104%
COc1cc(CNC(=O)CCCC/C=C/C(C)C)ccc1O	14.8 µM (active)	
COC(=O)c1ccc2c(C(=Nc3ccc(N(C)C(=O)CN4CCN(C)CC4)cc3)c3ccccc3)c(O)[nH]c2c1	11.8 µM (active)	
CN(C)CCOC(c1ccccc1)c1ccccc1		105%
CCCc1cc(C(N)=S)ccn1		112%
Cc1cc(Cl)ccc1OCCCC(=O)NO	1.32 µM (active)	
O=C(O)c1cn(C2CC2)c2cc(N3CCNCC3)c(F)cc2c1=O		109%
NC(=O)c1ccc(-c2nc(-c3ccc4c(c3)OCCO4)c(-c3ccccn3)[nH]2)cc1		104%

SMILES	Potency	viability
CCCN(CCC)C(=O)C(CCC(=O)O)NC(=O)c1ccccc1 (stereo not given)		109%
Oc1ccc(OCc2ccccc2)cc1		81.8%
COc1ccc2cc(OCC3(C(=O)O)CN(C(=O)c4ccc(F)cc4)C3)ccc2c1		113%
CCC(C)N(C)C(=O)c1cc2ccccc2c(-c2ccccc2Cl)n1 (stereo not given)		102%
Cc1ccccc1C(C(=O)NC1CCCCC1)N(C(=O)Cn1ccnc1C)c1cccc(F)c1 (stereo not given)		116%
CN(C)CCOc1cc(-c2cn[nH]c2)ccc1NC(=O)C1COc2ccccc2O1 (stereo not given)		92.6%
CC(C)(Sc1ccc(CCN(CCCCC2CCCCC2)C(=O)NC2CCCCC2)cc1)C(=O)O		118%
Cc1ccc(C(=O)Nc2cccc(C(F)(F)F)c2)cc1-c1ccc2nc(NCCN3CCOCC3)ncc2c1	11.8 µM (active)	
CCCCCOC(=O)Nc1nc(=O)n([C@@H]2O[C@H](C)[C@@H](O)[C@H]2O)cc1F		110%
CC1(C)CCC2=C(O1)c1ccccc1C(=O)C2=O	18.6 µM (active)	
COc1cc(-c2nn(C3CCC(N4CCN(C(C)=O)CC4)CC3)c3ncnc(N)c23)ccc1NC(=O)c1cc2ccccc2n1C (stereo not given)	9.34 µM (active)	
C[C@H]1C[C@@H]2[C@H]([C@@H](O)C[C@@]3(C)[C@H]2CC[C@]3(O)C(=O)CO)[C@@]2(C)C=CC(=O)C=C12		114%
COc1ccc(CNc2nc(N(CCO)CCO)nc3c2ncn3C(C)C)cc1	8.33 µM (active)	
CN1C(=O)C[C@H](C(=O)N[C@@H](Cc2cnc[nH]2)C(=O)N2CCC[C@@H]2C(N)=O)NC1=O		98.4%
Cc1noc(-c2ccc(CSCCC(=O)O)cc2)c1NC(=O)OC(C)c1ccccc1Cl (stereo not given)		114%
NC[C@H]1O[C@H](O[C@@H]2[C@@H](O)[C@@H](O[C@H]3O[C@H](CO)[C@@H](O)[C@H](N)[C@@H]3O)[C@H](N)C[C@@H]2N)[C@H](O)[C@@H](O)[C@H]1O		111%
CCCC(CCC)C(=O)Nc1ccn([C@@H]2O[C@H](CO)[C@@H](O)C2(F)F)c(=O)n1	3.72 µM (active)	
N=c1ccn2c(n1)O[C@H]1[C@@H](O)[C@@H](CO)O[C@H]12	1.05 µM (active)	
C[N+]1(C)[C@@H]2CC(OC(=O)[C@H](CO)c3ccccc3)C[C@H]1[C@@H]1O[C@@H]12 (stereo not given in full)		116%
CNc1nccc(-c2cccnc2Oc2cc(C(=O)Nc3cccc(C(F)(F)F)c3)ccc2C)n1	16.6 µM (active)	
